Data reported in PubChem BioAssay AID504406 (Broad Institute, 2011).
In all, about 320,000 compounds went through this assay and about 190 (0.059%) were called active. Cut-off read from the data, not from the text of the source: active = inhibition above about 10% (passing the limit was not always enough); inconclusive = no clear call, values can overlap the other calls. The full list was thinned out, with actives kept by preference.

molecular target: UDP-galactopyranose mutase (Mycobacterium tuberculosis (strain ATCC 25618 / H37Rv)) (UniProt P9WIQ1); assay: M. tuberculosis UGM enzyme inhibitors, primary screen, biochemical, fluorescence polarization, single point (AID 504406); settings: purified UGM, fluorescence polarization probe displacement; at 10 µM; active compounds read high
Sequence (P9WIQ1 whole entry, looked up): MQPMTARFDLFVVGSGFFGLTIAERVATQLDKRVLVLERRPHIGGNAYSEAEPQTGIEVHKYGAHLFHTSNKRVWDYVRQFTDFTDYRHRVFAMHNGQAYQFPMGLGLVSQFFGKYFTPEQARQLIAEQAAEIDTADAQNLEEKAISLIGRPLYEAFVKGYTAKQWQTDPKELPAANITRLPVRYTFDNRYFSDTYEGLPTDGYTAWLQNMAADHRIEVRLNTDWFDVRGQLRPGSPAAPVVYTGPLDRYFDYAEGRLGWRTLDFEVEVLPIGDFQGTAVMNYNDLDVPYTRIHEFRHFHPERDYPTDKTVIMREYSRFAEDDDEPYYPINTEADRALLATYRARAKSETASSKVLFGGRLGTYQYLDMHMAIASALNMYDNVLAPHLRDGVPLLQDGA

Compound | inhibition
COc1cc(OC)cc(/C(N)=N/O)c1 | 1.41% (inactive)
N#Cc1c(N)nc2c3c(sc(=N)c2c1N)NC(=O)CC3c1ccccc1Cl (stereo not drawn) | 2.45% (inactive)
CCn1c(SCC(=O)Nc2sc(C)c(C)c2C#N)nnc1C1CC1 | 2.46% (inactive)
CCCn1c2ccccc2c2cnn(CC(=O)NCCCN3CCCCC3CC)c(=O)c21 (stereo not drawn) | -1.26% (inactive)
CC(=O)Nc1ccc(NC(=O)C2CCCN2S(=O)(=O)c2cccc(C(F)(F)F)c2)cc1 (stereo not drawn) | -2.31% (inactive)
CC(=O)C1=C(O)C(=O)N(c2ccc(S(N)(=O)=O)cc2)C1c1ccccc1F (stereo not drawn) | 3.63% (inactive)
O=C(c1ccco1)N1CCN(C(=O)C2CCCN(S(=O)(=O)c3cccc4nsnc34)C2)CC1 (stereo not drawn) | 1.18% (inactive)
CCc1ccccc1NC(=S)Nc1cc(OC)c(NC(=O)C(C)C)cc1OC | 0.622% (inactive)
C=CC[C@@H](CC(=O)NCCO)C(=O)N[C@H](C)COC(=O)[C@@H](CC=C)CC(=O)OC(C)(C)C | -0.634% (inactive)
Cc1nnc(Nc2ccccc2F)s1 | -1.25% (inactive)
CCOC(=O)c1c(NC(=O)CN2C(=O)NC3(CCC(C)CC3)C2=O)sc(C)c1CC (stereo not drawn) | -4.1% (inactive)
CC(C)(C)c1cc[n+](-c2[nH]c(=O)sc2/C=N/N=C(\[O-])c2ccccc2)cc1 | 0.838% (inactive)
CC(C)c1csc(CN2CCC(CO)(Cc3ccccc3)CC2)n1 | 1.24% (inactive)
CC(OC(=O)CCC(=O)c1ccccc1)C(=O)Nc1ccc(F)cc1 (stereo not drawn) | 0.19% (inactive)
O=C(c1ccc(Cl)c(S(=O)(=O)N2CCCCCC2)c1)N1CCN(c2ccc(O)cc2)CC1 | 0.826% (inactive)
COc1ccc(C(O)(C2CCCCC2)C(CN2CCCC2)c2ccccc2)cc1 (stereo not drawn) | 1.17% (inactive)
CC(=O)N1CC2(C)CN(C(C)=O)CC(C)(C1)C2=O | -1.57% (inactive)
COc1ccccc1CCC(=O)OCC(=O)N1CCN(S(=O)(=O)c2ccc(C)cc2C)CC1 | 2.52% (inactive)
O=C(O)CCS(=O)(=O)c1ccc(-c2ccccc2)cc1 | 0.58% (inactive)
CCOC(=O)c1ccc(NC(=S)N2CCN(c3ccccn3)CC2)cc1 | 0.665% (inactive)
Cc1cc(C)cc(N(CC(=O)NCC2CCCO2)S(=O)(=O)c2c(C)noc2C)c1 (stereo not drawn) | -1.07% (inactive)
CCCCN(C(=O)CCNC(=O)NC12CC3CC(CC(C3)C1)C2)c1c(N)n(CCCC)c(=O)[nH]c1=O | 3.96% (inactive)
FC(F)(F)c1cc(-c2ccco2)nc(NCc2ccc(Cl)cc2)n1 | -0.748% (inactive)
COc1ccc(NC(=O)CN(Cc2ccccc2)S(C)(=O)=O)cc1OC | -0.501% (inactive)
COCCN(C(=O)C(C)C)c1nnc(-c2ccc(C(C)(C)C)cc2)s1 | 2.82% (inactive)
Cc1cc(C)n(CCNC(=O)CC2C(=O)NCCN2Cc2ccc(C)o2)n1 (stereo not drawn) | -1.39% (inactive)
CN(C)S(=O)(=O)c1ccc2oc(SCC(=O)Nc3ccccc3F)nc2c1 | -1.09% (inactive)
CC(C)CNC(=O)C(=O)NCC(c1ccc2c(c1)OCO2)N1CCOCC1 (stereo not drawn) | -1.37% (inactive)
